A selection: hits, their analogues and other compounds. The true share with any hit is near 2.2%.
HTR5A ag ctr: counter-screen for OPRM1-OPRD1 agonists: human HTR5A agonism; AID 504692; activation, % at 9.3 µM; HTR5A agonist assay, luminescence, cell-based; 0.61% of 340,000 active; in the data active means activation mostly above about 9.5%, no sharp cut-off; inactive means mostly below about 7.6%;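 further: 0% = cells with vehicle only and 100% = reference agonist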
OPRM1-OPRD1 ag: agonists of human mu-delta opioid receptor heterodimerization. cells, OPRM1-OPRD1 heterodimerization, luminescence. P35372+P41143. activation, % at 9.3 µM. 0.3% of 340,000 active; in the data active means activation above about 18%;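 further: 0% = vehicle-treated cells and 100% = reference agonist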
Target sequence (P35372 whole entry, looked up): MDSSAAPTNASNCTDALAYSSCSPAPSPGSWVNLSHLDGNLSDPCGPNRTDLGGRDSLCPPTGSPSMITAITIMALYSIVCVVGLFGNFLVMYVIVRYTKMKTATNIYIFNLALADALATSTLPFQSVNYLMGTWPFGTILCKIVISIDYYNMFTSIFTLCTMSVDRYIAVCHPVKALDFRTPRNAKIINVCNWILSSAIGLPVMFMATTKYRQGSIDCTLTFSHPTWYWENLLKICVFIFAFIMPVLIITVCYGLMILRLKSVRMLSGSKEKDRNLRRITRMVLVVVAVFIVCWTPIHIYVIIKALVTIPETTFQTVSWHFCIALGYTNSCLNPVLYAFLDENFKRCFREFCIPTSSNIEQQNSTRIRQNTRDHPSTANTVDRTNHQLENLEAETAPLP
Target sequence (P41143 whole entry, looked up): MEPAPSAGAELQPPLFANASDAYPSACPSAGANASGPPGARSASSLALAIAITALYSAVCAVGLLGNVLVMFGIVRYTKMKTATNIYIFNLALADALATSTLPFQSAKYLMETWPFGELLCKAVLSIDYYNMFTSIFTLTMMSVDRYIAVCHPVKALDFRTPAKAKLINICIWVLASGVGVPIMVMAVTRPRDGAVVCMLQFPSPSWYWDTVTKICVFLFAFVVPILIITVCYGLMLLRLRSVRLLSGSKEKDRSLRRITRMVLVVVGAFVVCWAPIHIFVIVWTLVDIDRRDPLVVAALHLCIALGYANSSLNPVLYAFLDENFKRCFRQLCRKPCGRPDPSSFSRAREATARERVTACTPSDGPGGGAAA
m5-HT2A agonist: activates the mouse 5-HT2A serotonin receptor; P35363; CHO-K1 mHTR2A beta-arrestin complementation, luminescence; percent of 30 µM serotonin response; activation, % at 7.6 µM; 0.66% of 360,000 active;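 active means activation above a run cutoff, the mean activation of all tested compounds plus 3 SD, cut at about 14% in these data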;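 further: 0% = plate median of compound wells and 100% = 30 µM serotonin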
MOR-DOR inv ag: inverse agonist of human OPRM1-OPRD1 heterodimerization. P35372+P41143. cell-based MOR-DOR heterodimer luminescence, inverse agonism. inhibition, % at 9.3 µM. 0.21% of 340,000 active; in the data active means inhibition above about 22%, passing the limit was not always enough;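 further: 0% = cells with DMSO and 100% = wells without cells with DMSO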
HTR5A inv ag: inverse agonist of human HTR5A in OPRM1-OPRD1 counter-screen; 0.083% of 340,000 active; HTR5A cell line, luminescence, inverse agonism; inhibition, % at 9.3 µM; AID 504634; P47898; in the data active means inhibition mostly above about 23%, no sharp cut-off; inactive means mostly below about 18%;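 further: 0% = cells with DMSO and 100% = no-cell wells with DMSO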
sPLA2-III inh: Blocks human group III sPLA2 activity; inhibition, % at 12.2 µM; 0.56% of 370,000 active; QFRET BODIPY PC-A2 liposome hydrolysis, fluorescence; Q9NZ20;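 active means inhibition above mean plus 3 SD of compounds lying within the high and low control bounds, cut at about 19% in these data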;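 further: 0% = median of test compound wells and 100% = no enzyme DMSO wells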
sPLA2 confirm: human GIII-sPLA2 inhibition, confirmation | shares compounds with sPLA2-III inh | recombinant hGIII-sPLA2, BODIPY PC-A2 QFRET fluorescence | inhibition, % at 12.2 µM | 34% of 2,000 active | AID 743280;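 active means mean inhibition across triplicates above the hit cutoff set in the earlier primary screen, cut at about 19% in these data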;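 further: 0% = enzyme with DMSO and 100% = DMSO wells lacking enzyme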
BODIPY interf: 535nm fluorescence interference, HGIII-sPLA2 counter-screen | BODIPY FL product fluorescence interference, QFRET | AID 743282 | 8.5% of 2,000 active | shares compounds with sPLA2-III inh | inhibition, % at 12.2 µM;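 active means average inhibition above the solvent-only control mean plus 3 SD, cut at about 6% in these data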;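 further: 0% = DMSO with substrate plus product and 100% = DMSO with substrate alone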
BODIPY interf DR: interferes with 535nm fluorescence in dose response counter-screen; 240 tested, under 10 active; BODIPY FL product fluorescence interference, cell-free; AID 743455; IC50, µM; shares compounds with sPLA2-III inh;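 active means IC50 at or below 10 µM; inactive means IC50 above 10 µM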
* hit, by the source's call; . = not tested or not shown.

SMILES	HTR5A ag ctr	OPRM1-OPRD1 ag	m5-HT2A agonist	MOR-DOR inv ag	HTR5A inv ag	sPLA2-III inh	sPLA2 confirm	BODIPY interf	others
NC(=O)c1ccc[n+](Cc2ccccc2)c1	-0.8	-3.0	-0.5	15.6	-24.6	19.5*	1.1	-6.0
O=C1c2ccccc2C(=O)c2c1cccc2N1CCOCC1	3.0	-1.3	-0.2	7.5	-11.8	22.5*	31.9*	5.4	BODIPY interf DR=>122
CC(C)(CCC(=S)N1CCOCC1)C1CCCCC1	-3.5	7.2	4.7	-33.2	13.0	19.4*	18.5	-7.1
Cc1cc(C)c2nc(NNC(=O)c3ccc(S(=O)(=O)N4CCc5ccccc5C4)cc3)sc2c1	4.9	3.9	0.0	-22.9	7.0	49.6*	35.6*	2.3
COc1ccc(C(=O)c2coc(-c3ccccc3C(=O)O)c2C(=O)O)cc1	-3.1	-3.3	0.5	17.7	-9.4	19.3*	-5.9	-2.8
O=C(COC(=O)/C=C/c1cccc(C(F)(F)F)c1)NC(=O)NCc1ccccc1	1.9	2.5	3.9	-11.9	-3.8	2.5	.	.
CC(C)c1ccc(NC(=O)OC2CCC23CCC(c2ccccc2)CC3)cc1 (stereo not given)	.	.	.	.	.	0.1	.	.
Fc1ccc2nc(Nc3nc4cc5c(cc4s3)OCCO5)sc2c1	-1.9	-2.4	-5.0	10.7	18.5	23.9*	15.2	6.5*
COc1ccc(-c2nn3c(-c4n[nH]c5c4CCC5)nnc3s2)cc1	.	.	.	.	.	-7.6	.	.
NC(=S)NN=C(c1ccccc1)c1ccccc1	0.9	-0.9	4.1	4.6	-3.4	19.2*	22.0*	-3.7
O=C(NCc1ccco1)O[C@@H]1CC[C@@]23CCCN2C(=O)CCC[C@H]3C1	.	.	.	.	.	3.9	.	.
COCCCNC(=O)C[C@H]1C[C@@]2(C(=O)OC)C(=C[C@H](C3CCCC3)O[C@@H]2C)N(Cc2ccccc2)C1=O	.	.	.	.	.	-1.7	.	.
C/C(=N\NC(=S)NC1CCCCC1)c1ccc(C#N)cc1	3.2	7.3	2.0	-38.5	-8.1	26.4*	15.9	-0.8
CS(=O)(=O)Oc1ccc(/C=N/NC(=O)c2ccncc2)cc1	-0.7	-0.4	-2.0	2.4	21.0	19.3*	4.9	-2.8
CN(C)c1ccc(C#Cc2ccc3cc(CCO)oc(=O)c3c2)cc1	-2.8	0.5	-0.8	-3.0	7.6	.	.	.
COc1cc(O)c(C(CC(=O)N2CCC(C)CC2)c2ccc3c(c2)OCO3)c(OC)c1 (stereo not given)	.	.	.	.	.	-5.8	.	.
O=C(C(=O)N1CCC(CNS(=O)(=O)c2ccccc2OC(F)(F)F)CC1)c1cccs1	.	.	.	.	.	0.5	.	.
CC(=O)CSc1nnc(-c2ccc(S(=O)(=O)N3CCOCC3)cc2)n1C	-1.8	-1.9	0.8	11.9	10.0	1.7	.	.
COc1ccc([C@@]23CCN=C2c2[nH]c4ccccc4c2CCN3)c(N)c1	.	.	.	.	.	-0.3	.	.
COC(=O)[C@@]12CCCCC3=C1N(CCC3)C(=O)[C@H]2CC(=O)NCc1ccc(OC)c(OC)c1	.	.	.	.	.	10.4	.	.
CCCCCC/C(=N/O)c1ccccn1	-0.9	2.6	2.0	-15.0	-5.2	21.7*	12.0	-6.3
O=C(NCc1cccs1)c1cnn2cccnc12	-4.5	-2.5	-5.8	14.2	0.7	24.3*	-4.8	-4.6
C[C@@H]1CCN(C2CC2)S(=O)(=O)c2c(cccc2N2CC[C@H](N(C)C)C2)O1	.	.	.	.	.	16.5	.	.
COc1ccccc1NC(=S)N(Cc1cccs1)C1CCCC1	-0.2	0.5	4.9	-2.4	0.4	7.6	.	.
NCCNc1ccc(C(=O)N2c3ccccc3Sc3ccccc32)cc1[N+](=O)[O-]	3.2	4.9	-6.5	-24.6	2.6	19.8*	23.8*	-26.7
SMILES	HTR5A ag ctr	OPRM1-OPRD1 ag	m5-HT2A agonist	MOR-DOR inv ag	HTR5A inv ag	sPLA2-III inh	sPLA2 confirm	BODIPY interf	others
Cc1ccc(C(=O)NC(=S)/C=C2\N(C)c3ccccc3C2(C)C)cc1	3.5	4.1	-6.3	-30.0	-9.8	29.6*	44.9*	1.6	BODIPY interf DR=>122
CCOC(=O)[C@@]12CN(C(=O)OC(C)(C)C)CC=C1N(Cc1ccc(OC)cc1)C(=O)[C@H]2CC(=O)NCCCCc1ccccc1	.	.	.	.	.	-19.1	.	.
COC(=O)Cn1c2ccccc2c(=O)n1C(C)C	.	.	9.3	.	.	20.3*	1.3	1.4
CNC(=O)Nc1ccc2snnc2c1	-0.2	-0.7	-6.8	3.9	0.6	-0.3	.	.
O=C(Cn1nc(C(F)(F)F)c2c1CCC2)NCc1ccc(Cl)cc1	-4.3	0.2	-1.2	-1.2	3.0	1.0	.	.
C[C@H](CCC(=O)N(c1ccccc1)c1ccccc1)CC1CCCCC1	.	.	.	.	.	3.7	.	.
O=C(CN1CCN(c2ccccc2O)CC1)Nc1cc([N+](=O)[O-])ccc1Cl	2.0	2.8	0.1	-14.0	7.7	1.0	.	.
CN(C(=O)[C@@H]1CC=C[C@@H]2CCN(C3CCCCC3)C(=O)[C@@H]21)c1ccccc1	.	.	.	.	.	3.6	.	.
COc1ccc(C(CNC(=O)c2ccccc2SC)N(C)C)cc1 (stereo not given)	0.6	11.7	-4.0	-55.4	-1.6	1.7	.	.
CN(C)CC(=O)N[C@H]1C[C@@H]2O[C@@H](CO)CC[C@@H]2O[C@@H]1CCc1ccc(C2=CCCCC2)cc1	.	.	.	.	.	-19.0	.	.
Cc1cc(NC(=O)CSCC(=O)OCC(=O)Nc2ccc(OC(F)F)cc2)no1	0.7	-0.2	4.0	0.9	2.9	6.3	.	.
COc1cc(C(=O)NNC(=S)NC(=O)c2ccccc2C)cc(OC)c1OC	3.3	-4.2	-5.7	21.5	3.3	26.1*	25.0*	-13.1
COc1ccccc1Cn1c(=S)[nH]c2cc(C(=O)NCCCN3CCOCC3)ccc2c1=O	-1.1	-0.9	-6.8	4.5	4.1	20.4*	12.1	-9.0
Cc1cc(C(=O)NNC(=S)NC(=O)/C=C/c2ccccc2Cl)n[nH]1	2.2	1.1	-2.7	-6.4	7.1	26.2*	42.2*	-4.1	BODIPY interf DR=>122
FC(F)(F)c1cccc(N2CCN(C(=S)Nc3nccc4ccccc34)CC2)c1	.	.	.	.	.	9.9	.	.
CCN(CC(=O)NC(C)(C)C)C(=O)CCl	4.5	-2.3	6.8	12.3	11.6	19.8*	1.6	-1.5
COc1ccc(CCNC(=O)c2cnc3ccccn3c2=O)cc1	-2.0	-1.6	1.6	9.0	13.2	21.0*	-5.2	-4.0
O=C(CSc1nc2sc3c(c2c(=O)n1-c1ccc(Cl)cc1)CCCC3)c1ccccc1Cl	.	.	.	.	.	1.0	.	.
O=C(/C=C/c1cccc(Cl)c1)NCc1cccs1	-2.8	-0.7	-5.8	3.4	-0.9	1.4	.	.

Assay outcomes (PubChem BioAssay)
